In all, about 33,000 sequences were measured (“e-score”: median about -0.053, highest 2% from about 0.38 on). Many of the other results were omitted from the sample, so the highest values are more common in it than they were.

This assay deals with T1, SIX1 homeodomain (reference allele) (human, UniProt Q15475 108-198).
T1 sequence: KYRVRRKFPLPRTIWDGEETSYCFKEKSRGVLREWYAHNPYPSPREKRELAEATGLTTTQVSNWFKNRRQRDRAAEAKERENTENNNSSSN
Kind of assay: universal protein binding microarray; Universal all-10-mer PBM (8x60K, AMADID 030236), 300 nM GST-tagged protein, Alexa Fluor 488 anti-GST; buffer, salt, pH and temperature not stated (as in Berger); high values mean tight binding. The following applies: protein: ivt; tags: N-terminal GST; dsDNA, one strand shown. In short, it runs like this:
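GST-tagged homeodomains were made by in vitro transcription/translation and quantified by anti-GST western blot against a recombinant GST standard curve. They were applied in duplicate at 300 nM final concentration to universal 'all 10-mer' protein binding microarrays (8×60K format). Binding was quantified as 8-mer E-scores with the Universal PBM Analysis Suite.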
With CCGCGGTA, the binding signal amounted to 0.194 ± 0.102 E-score.
For ACAGATCG the value was 0.2347 ± 0.00197 E-score; for ACGTATAT, 0.271 ± 0.065 E-score.
The same measure for GGAGCATA: 0.213 ± 0.018 E-score; for TAACCCGA: 0.213 ± 0.0195 E-score; for ACATATAG: 0.162 ± 0.052 E-score.
The same measure for CGCTGATC: 0.279 ± 0.0361 E-score; for CCGATCTA: 0.2622 ± 0.00225 E-score.
As for AGAAGATA, the binding signal was 0.201 ± 0.105 E-score.
The same measure for ACTGGTAT: 0.386 ± 0.034 E-score; for GGTGTACA: 0.306 ± 0.0258 E-score; for ACACCCCT: 0.327 ± 0.0413 E-score.
The same measure for TCGTATAA: 0.194 ± 0.0979 E-score; for GATTATTA: 0.209 ± 0.0336 E-score; for CCGGCTCA: 0.256 ± 0.0189 E-score.
For ATAGAATA the value was 0.162 ± 0.00811 E-score.
Turning to ATACACGC, the binding signal was 0.328 ± 0.00888 E-score.
For ATAGATGA the value was 0.287 ± 0.0197 E-score; for AAGGTATG, 0.201 ± 0.00407 E-score; for AGATCAGG, 0.284 ± 0.0116 E-score.
For the sequence GCTGGATA, the binding signal is 0.324 ± 0.0373 E-score.
The same measure for AGCTATAT: 0.2 ± 0.0474 E-score; for AAGGGATC: 0.377 ± 0.0133 E-score.
For the sequence AGATAGCC, the binding signal was found to be 0.247 ± 0.0195 E-score.
For AGATCCCT the value was 0.292 ± 0.00813 E-score; for ACACCATC, 0.312 ± 0.0186 E-score; for GTTAGATA, 0.248 ± 0.0413 E-score.
The same measure for GTGTCCGA: 0.217 ± 0.0111 E-score.
For ATATCGGC the value was 0.394 ± 0.011 E-score; for CATCGATA, 0.308 ± 0.015 E-score.
With ATACCCCG, the binding signal worked out at 0.4703 ± 0.00344 E-score.
The same measure for ATCAGATC: 0.394 ± 0.0295 E-score; for AGATCCGC: 0.333 ± 0.0252 E-score.
In the case of ATACTTCC, the binding signal turned out to be 0.241 ± 0.0829 E-score.
For AGATATGC the value was 0.353 ± 0.0369 E-score.
Regarding CATCCTAC, the binding signal came to 0.157 ± 0.0313 E-score.
On to CATACCCG, for which the binding signal was found to be 0.259 ± 0.0615 E-score.
For GTAATATA the value was 0.226 ± 0.0387 E-score.
For GGGGATTA the value was 0.302 ± 0.0187 E-score.
For GCAGATAC the value was 0.3749 ± 0.000573 E-score.
On to CAGATCCC, for which the binding signal was determined as 0.295 ± 0.0571 E-score.
The same measure for ACAGTATA: 0.287 ± 0.0542 E-score; for ATCCCCCG: 0.403 ± 0.00588 E-score; for AGTATAAT: 0.265 ± 0.0967 E-score.
In the case of ACTGACAC, the binding signal is 0.335 ± 0.01 E-score.
For GATCTGAC the value was 0.238 ± 0.00706 E-score.
The same measure for GGGTGTTA: 0.282 ± 0.0105 E-score.
The same measure for ATACTTTA: 0.261 ± 0.0614 E-score; for AAGGATCA: 0.383 ± 0.00738 E-score; for CGGTGTAA: 0.257 ± 0.00735 E-score.
As to ACAGATAG, the binding signal came out at 0.208 ± 0.0152 E-score.
For CATCCGGA the value was 0.21 ± 0.0635 E-score.
For AGGGGTAG the value was 0.214 ± 0.0325 E-score; for GCGATACA, 0.3759 ± 0.00354 E-score.
Turning to CGTATCCA, the binding signal was determined as 0.403 ± 0.0252 E-score.
The same measure for ATACCCGA: 0.407 ± 0.00771 E-score.
Regarding GAGATATC, the binding signal worked out at 0.442 ± 0.0368 E-score.
With AGTATCAT, the binding signal was 0.473 ± 0.0218 E-score.
Turning to CTAGGATA, the binding signal came out at 0.356 ± 0.00923 E-score.
On to CCCGACAC, for which the binding signal came out at 0.19 ± 0.0993 E-score.
As to ATCTCCCG, the binding signal came out at 0.222 ± 0.0116 E-score.
For TAAACTGA the value was 0.158 ± 0.0427 E-score.
TAGAGATA: the binding signal was found to be 0.268 ± 0.0459 E-score.
The same measure for AGTGTATA: 0.291 ± 0.0334 E-score; for GATCGGCC: 0.255 ± 0.03 E-score.
For GCCGATAC the value was 0.42 ± 0.0113 E-score.
The same measure for GATAGCAC: 0.236 ± 0.0609 E-score; for GAAAGATA: 0.324 ± 0.096 E-score; for AGATAATA: 0.245 ± 0.114 E-score.
As to GGTGTAAC, the binding signal was 0.309 ± 0.00742 E-score.
For AAGTATAT the value was 0.184 ± 0.103 E-score; for ATGAGACG, 0.251 ± 0.0275 E-score; for GGTGTTGA, 0.258 ± 0.0174 E-score.
AAACCGAT: the binding signal was 0.184 ± 0.013 E-score.
For CAGGACAC the value was 0.187 ± 0.0771 E-score.
For GATCAAGC, the binding signal worked out at 0.312 ± 0.00728 E-score.
The same measure for TAGATGGA: 0.289 ± 0.00593 E-score.
The same measure for ATTGTATC: 0.367 ± 0.0214 E-score; for AGATCACT: 0.385 ± 0.0244 E-score; for ATCCCGAA: 0.252 ± 0.0478 E-score.
The same measure for ACTGATAG: 0.315 ± 0.0253 E-score; for ATATCTAC: 0.387 ± 0.0445 E-score.
Take ATACATAG: the binding signal was determined as 0.177 ± 0.0401 E-score.
In the case of ATATACGC, the binding signal was determined as 0.244 ± 0.0546 E-score.
For GATCACAA the value was 0.31 ± 0.0262 E-score.
For ATCATTAC the value was 0.295 ± 0.0265 E-score.
